The supplement of paper PMC12282887
± gives the standard deviation of the averaged measurements.

What was measured:
Test in all cases: promoter activity interaction Z-score (Lux/OD deviation from empty-vector control); higher = stronger promoter induction by the compound
[1] = test system: E. coli BW25113 acrABp lux reporter
In short: (§1)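 Reporter strains of E. coli BW25113 grew at 37°C in 40 µl LB Lennox in 384-well plates. Readings of OD600 and luminescence were taken every 30 min over 12 h, integrated over 0–8 h (wild type) or 1–9 h (deletion strains), and wells below 10% of the median growth value were excluded. Scores are Z-transformed residuals of growth-normalised luminescence from a fit against a control.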

[2] = test system: E. coli BW25113 marRABp lux reporter
In short: as §1

[3] = test system: E. coli BW25113 micFp lux reporter
In short: as §1

[4] = test system: E. coli BW25113 ompFp lux reporter
In short: as §1

[5] = test system: E. coli BW25113 robp lux reporter
In short: as §1

[6] = test system: E. coli BW25113 soxSp lux reporter
In short: as §1

[7] = test system: E. coli BW25113 tolCp lux reporter
In short: as §1

[8] = 1329.2 µg/ml, genetic background: wild type
[9] = 1329.2 µg/ml, genetic background: ΔmarA
[10] = 1329.2 µg/ml, genetic background: Δrob
[11] = 1329.2 µg/ml, genetic background: ΔsoxS
[12] = 2658.5 µg/ml, genetic background: wild type
[13] = 2658.5 µg/ml, genetic background: ΔmarA
[14] = 2658.5 µg/ml, genetic background: Δrob
[15] = 2658.5 µg/ml, genetic background: ΔsoxS
[16] = 5317 µg/ml, genetic background: wild type
[17] = 5317 µg/ml, genetic background: ΔmarA
[18] = 5317 µg/ml, genetic background: Δrob
[19] = 5317 µg/ml, genetic background: ΔsoxS
[20] = 10634 µg/ml, genetic background: wild type
[21] = 10634 µg/ml, genetic background: ΔmarA
[22] = 10634 µg/ml, genetic background: ΔsoxS

CCN(CC)CCOC(=O)c1ccc(N)cc1 [Procaine]
promoter activity interaction Z-score [1, 8]: -0.662 ± 0.28 | promoter activity interaction Z-score [1, 9]: -0.602 ± 0.28 | promoter activity interaction Z-score [1, 10]: -0.872 ± 0.16 | promoter activity interaction Z-score [1, 11]: -0.805 ± 0.27 | promoter activity interaction Z-score [1, 12]: -0.675 ± 0.27 | promoter activity interaction Z-score [1, 13]: -0.191 ± 0.011 | promoter activity interaction Z-score [1, 14]: -0.754 ± 0.019 | promoter activity interaction Z-score [1, 15]: -0.807 ± 0.058 | promoter activity interaction Z-score [1, 16]: -0.798 ± 0.5 | promoter activity interaction Z-score [1, 17]: 0.353 ± 0.5 | promoter activity interaction Z-score [1, 18]: -0.739 ± 0.25 | promoter activity interaction Z-score [1, 19]: -1.88 ± 0.78 | promoter activity interaction Z-score [1, 20]: -0.735 ± 0.28 | promoter activity interaction Z-score [1, 21]: -0.543 ± 0.93 | promoter activity interaction Z-score [1, 22]: -1.22 ± 0.13 | promoter activity interaction Z-score [2, 8]: 0.474 ± 0.19 | promoter activity interaction Z-score [2, 9]: 1.13 ± 0.098 | promoter activity interaction Z-score [2, 10]: -0.044 ± 0.24 | promoter activity interaction Z-score [2, 11]: 0.558 ± 0.086 | promoter activity interaction Z-score [2, 12]: 0.562 ± 0.12 | promoter activity interaction Z-score [2, 13]: 1.42 ± 0.24 | promoter activity interaction Z-score [2, 14]: -0.0229 ± 0.4 | promoter activity interaction Z-score [2, 15]: 0.555 ± 0.11 | promoter activity interaction Z-score [2, 16]: 0.94 ± 0.094 | promoter activity interaction Z-score [2, 17]: 2.128 ± 0.015 | promoter activity interaction Z-score [2, 18]: 0.0444 ± 0.17 | promoter activity interaction Z-score [2, 19]: 0.444 ± 0.23 | promoter activity interaction Z-score [2, 20]: 1.63 ± 0.15 | promoter activity interaction Z-score [2, 21]: 2.15 ± 0.55 | promoter activity interaction Z-score [2, 22]: 2.04 ± 0.25 | promoter activity interaction Z-score [3, 8]: 0.885 ± 0.053 | promoter activity interaction Z-score [3, 9]: 0.505 ± 0.026 | promoter activity interaction Z-score [3, 10]: 0.103 ± 0.024 | promoter activity interaction Z-score [3, 11]: 1.88 ± 0.031 | promoter activity interaction Z-score [3, 12]: 1.93 ± 1.1 | promoter activity interaction Z-score [3, 13]: 0.738 ± 0.027 | promoter activity interaction Z-score [3, 14]: 0.206 ± 0.083 | promoter activity interaction Z-score [3, 15]: 3.42 ± 0.14 | promoter activity interaction Z-score [3, 16]: 2.99 ± 1 | promoter activity interaction Z-score [3, 17]: 0.535 ± 0.11 | promoter activity interaction Z-score [3, 18]: 0.692 ± 0.16 | promoter activity interaction Z-score [3, 19]: 3.95 ± 0.25 | promoter activity interaction Z-score [3, 20]: 4.96 ± 1.1 | promoter activity interaction Z-score [3, 21]: 0.433 ± 0.12 | promoter activity interaction Z-score [3, 22]: 1.99 ± 0.39 | promoter activity interaction Z-score [4, 8]: -1.52 ± 0.52 | promoter activity interaction Z-score [4, 9]: -1.23 ± 0.023 | promoter activity interaction Z-score [4, 10]: -1 ± 0.25 | promoter activity interaction Z-score [4, 11]: -1.06 ± 0.18 | promoter activity interaction Z-score [4, 12]: -1.95 ± 0.51 | promoter activity interaction Z-score [4, 13]: -1.57 ± 0.11 | promoter activity interaction Z-score [4, 14]: -1.23 ± 0.6 | promoter activity interaction Z-score [4, 15]: -2.1 ± 0.11 | promoter activity interaction Z-score [4, 16]: -2.79 ± 0.89 | promoter activity interaction Z-score [4, 17]: -2.57 ± 0.088 | promoter activity interaction Z-score [4, 18]: -2.71 ± 0.78 | promoter activity interaction Z-score [4, 19]: -3.43 ± 0.31 | promoter activity interaction Z-score [4, 20]: -3.06 ± 0.97 | promoter activity interaction Z-score [4, 21]: -3.26 ± 0.22 | promoter activity interaction Z-score [4, 22]: -2.71 ± 0.13 | promoter activity interaction Z-score [5, 8]: -0.965 ± 0.38 | promoter activity interaction Z-score [5, 9]: -0.355 ± 0.47 | promoter activity interaction Z-score [5, 10]: -0.376 ± 0.3 | promoter activity interaction Z-score [5, 11]: -0.451 ± 0.9 | promoter activity interaction Z-score [5, 12]: -0.714 ± 0.31 | promoter activity interaction Z-score [5, 13]: -0.386 ± 0.2 | promoter activity interaction Z-score [5, 14]: -0.635 ± 0.58 | promoter activity interaction Z-score [5, 15]: -1.84 ± 0.3 | promoter activity interaction Z-score [5, 16]: -0.969 ± 0.17 | promoter activity interaction Z-score [5, 17]: -0.0415 ± 0.013 | promoter activity interaction Z-score [5, 18]: -1.1 ± 0.3 | promoter activity interaction Z-score [5, 19]: -1.99 ± 0.064 | promoter activity interaction Z-score [5, 20]: -0.708 ± 0.78 | promoter activity interaction Z-score [5, 21]: -0.129 ± 0.82 | promoter activity interaction Z-score [5, 22]: -0.881 ± 1.3 | promoter activity interaction Z-score [6, 8]: 0.403 ± 0.099 | promoter activity interaction Z-score [6, 9]: 0.609 ± 0.067 | promoter activity interaction Z-score [6, 10]: 0.838 ± 0.31 | promoter activity interaction Z-score [6, 11]: 0.324 ± 0.23 | promoter activity interaction Z-score [6, 12]: 0.281 ± 0.23 | promoter activity interaction Z-score [6, 13]: 1.06 ± 0.17 | promoter activity interaction Z-score [6, 14]: 1.61 ± 0.96 | promoter activity interaction Z-score [6, 15]: 0.224 ± 0.071 | promoter activity interaction Z-score [6, 16]: 0.719 ± 0.53 | promoter activity interaction Z-score [6, 17]: 1.68 ± 0.037 | promoter activity interaction Z-score [6, 18]: 1.63 ± 0.81 | promoter activity interaction Z-score [6, 19]: 0.114 ± 0.72 | promoter activity interaction Z-score [6, 20]: 0.878 ± 0.58 | promoter activity interaction Z-score [6, 21]: 1.37 ± 0.74 | promoter activity interaction Z-score [6, 22]: -0.539 ± 1.1 | promoter activity interaction Z-score [7, 8]: 0.541 ± 0.79 | promoter activity interaction Z-score [7, 9]: -0.042 ± 0.17 | promoter activity interaction Z-score [7, 10]: 0.413 ± 1.2 | promoter activity interaction Z-score [7, 11]: -0.32 ± 1.4 | promoter activity interaction Z-score [7, 12]: 0.257 ± 0.23 | promoter activity interaction Z-score [7, 13]: -0.2 ± 0.34 | promoter activity interaction Z-score [7, 14]: 0.54 ± 1.8 | promoter activity interaction Z-score [7, 15]: -0.137 ± 0.1 | promoter activity interaction Z-score [7, 16]: -1.14 ± 0.3 | promoter activity interaction Z-score [7, 17]: -0.284 ± 0.59 | promoter activity interaction Z-score [7, 18]: -0.2 ± 0.18 | promoter activity interaction Z-score [7, 19]: 0.786 ± 1 | promoter activity interaction Z-score [7, 20]: 2.42 ± 2.2 | promoter activity interaction Z-score [7, 21]: 1.73 ± 2.4 | promoter activity interaction Z-score [7, 22]: 0.696
